The values below come from PubChem BioAssay (NCI).

The panel holds about 79,000 compounds, 15% with a hit somewhere; the sample as a whole holds those more often. Values without a mark were called inactive. Active and inactive are the calls of the source. Cut-off read from the data, not from the text of the source: active = growth inhibition above about 70%; inactive = the rest.

Assay [1] in a line: NCI Yeast Anticancer Drug Screen. Data for the rad50 strain (AID 155).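 Note: 0% = growth of vehicle-only cultures of the same strain.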 Particulars: S. cerevisiae rad50 strain growth inhibition, active compounds read high. The procedure, abridged: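 Genetically altered yeast (DNA repair pathway); compound treatment; growth inhibition vs vehicle ctrl.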
A short description of assay [2]: NCI Yeast Anticancer Drug Screen. Data for the mec2-1 strain (AID 157). The following applies: S. cerevisiae mec2-1 strain, active compounds read high. The procedure, abridged:
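Mutant yeast (mec2-1) grown with compound; growth inhibition relative to vehicle control reported.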

The nature of assay [3]: NCI Yeast Anticancer Drug Screen. Data for the sgs1 mgt1 strain (AID 161).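 Note: 0% = growth of cultures given vehicle only.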 The following applies: S. cerevisiae sgs1 mgt1 strain, active compounds read high. Put shortly:
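Percent growth inhibition was derived by comparing compound-exposed mutant yeast with vehicle-exposed cultures. The strain carries alterations in DNA damage repair.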

A short description of assay [4]: NCI Yeast Anticancer Drug Screen. Data for the cln2 rad14 strain (AID 165).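 Note: 0% = growth equal to vehicle treated cultures.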 The following applies: S. cerevisiae cln2 rad14 strain, active compounds read high. The procedure, abridged: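 Readout is yeast growth inhibition versus vehicle-treated controls, using a strain with cln2 and rad14 alterations exposed to compound.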
A short description of assay [5]: NCI Yeast Anticancer Drug Screen. Data for the bub3 strain (AID 167). Particulars: S. cerevisiae bub3 mutant strain, active compounds read high. The procedure, abridged:
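Yeast carrying a defined mutation is treated with each compound, and growth is compared with that of vehicle-exposed cells to give inhibition.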

Assay [6] can be described thus: NCI Yeast Anticancer Drug Screen. Data for the mlh1 rad18 strain (AID 175). Particulars: S. cerevisiae mlh1 rad18 strain growth inhibition, active compounds read high. Put shortly: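 Genetically defined yeast (DNA repair-deficient) exposed to compounds; growth inhibition determined relative to vehicle.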
Setting [7] is: at 5.0 µM (retest, dose inferred, filed as 0.5).
The mark [8] stands for this setting: at 50.0 µM (retest, dose inferred, filed as 5.0).

Regarding `CCOC(=O)C1=C(C)NC(C)=C(C(=O)OCC)C1c1c(-c2ccccc2)noc1C`, the growth inhibition in assay [1] (setting [7]) is 23%; in assay [1] (setting [8]), 84% (active); in assay [1] (at 50.0 µM), 6.6%; in assay [2] (setting [7]), 7%; in assay [2] (setting [8]), 62%; in assay [2] (at 50.0 µM), -2.3%. The growth inhibition was 18% in assay [3] (setting [7]); 69% in assay [3] (setting [8]); 2.2% in assay [3] (at 50.0 µM); 0% in assay [4] (setting [7]); 40% in assay [4] (setting [8]); -3.5% in assay [4] (at 50.0 µM). The growth inhibition in assay [5] (setting [7]) is 1%; in assay [5] (setting [8]), 70% (active); in assay [5] (at 50.0 µM), 0.85%; in assay [6] (setting [7]) it was 2%; in assay [6] (setting [8]), 61%; in assay [6] (at 50.0 µM), 11.9%.
With `COc1cc2c(cc1OC)c1c(OC)c(OC)cc3c1c1c2sc(=S)n1CC3`, the growth inhibition in assay [1] (setting [7]) is 4%; in assay [1] (setting [8]), 59%; in assay [1] (at 50.0 µM), 93% (active); in assay [2] (setting [7]), 14%; in assay [2] (setting [8]), 46%; in assay [2] (at 50.0 µM) it was 96.9% (active). In addition, the growth inhibition in assay [3] (setting [7]) was 11%; in assay [3] (setting [8]), 55%; in assay [3] (at 50.0 µM), 96.1% (active); in assay [4] (setting [7]), 5%; in assay [4] (setting [8]) it was 14%; in assay [4] (at 50.0 µM), 93.8% (active). Besides, the growth inhibition in assay [5] (setting [7]) was 4%; in assay [5] (setting [8]), 33%; in assay [5] (at 50.0 µM), 95.4% (active); in assay [6] (setting [7]) it was 5%; in assay [6] (setting [8]), 53%; in assay [6] (at 50.0 µM), 99% (active).
With `NS(=O)(=O)c1ccc(N=Cc2c3ccccc3nc3cc(Cl)ccc23)cc1`, the growth inhibition in assay [1] (setting [7]) was 10%; in assay [1] (setting [8]), 34%; in assay [1] (at 50.0 µM), 46.4%; in assay [2] (setting [7]) it was 12%; in assay [2] (setting [8]), 28%; in assay [2] (at 50.0 µM), 49.1%. The growth inhibition was 16% in assay [3] (setting [7]); 39% in assay [3] (setting [8]); 53.1% in assay [3] (at 50.0 µM); 3% in assay [4] (setting [7]); 12% in assay [4] (setting [8]); 8.05% in assay [4] (at 50.0 µM). In addition, the growth inhibition was 19% in assay [5] (setting [7]); 38% in assay [5] (setting [8]); 27.6% in assay [5] (at 50.0 µM); 17% in assay [6] (setting [7]); 38% in assay [6] (setting [8]); 58.9% in assay [6] (at 50.0 µM).
On to `CCc1c(C)[nH]c2c([N+](=O)[O-])cccc12`, for which the growth inhibition in assay [1] (setting [7]) was 5%; in assay [1] (setting [8]) it was 29%; in assay [1] (at 50.0 µM), 95.2% (active); in assay [2] (setting [7]), 8%; in assay [2] (setting [8]), -14%; in assay [2] (at 50.0 µM), 94.5% (active). Moreover, the growth inhibition was -3% in assay [3] (setting [7]); -1% in assay [3] (setting [8]); 95.2% (active) in assay [3] (at 50.0 µM); -6% in assay [4] (setting [7]); -2% in assay [4] (setting [8]); 94.5% (active) in assay [4] (at 50.0 µM). Moreover, the growth inhibition in assay [5] (setting [7]) is -13%; in assay [5] (setting [8]), 3%; in assay [5] (at 50.0 µM), 96% (active); in assay [6] (setting [7]), 1%; in assay [6] (setting [8]), 27%; in assay [6] (at 50.0 µM) it was 94.8% (active).
Regarding `CC(=O)OC1=C(Br)CCc2ccccc21`, the growth inhibition was 13% in assay [1] (setting [7]); 99% (active) in assay [1] (setting [8]); 98.2% (active) in assay [1] (at 50.0 µM); 13% in assay [2] (setting [7]); 100% (active) in assay [2] (setting [8]); 97.3% (active) in assay [2] (at 50.0 µM). Moreover, the growth inhibition in assay [3] (setting [7]) was 41%; in assay [3] (setting [8]), 99% (active); in assay [3] (at 50.0 µM) it was 91.2% (active); in assay [4] (setting [7]), 11%; in assay [4] (setting [8]), 98% (active); in assay [4] (at 50.0 µM) it was 86.3% (active). In addition, the growth inhibition in assay [5] (setting [7]) is 18%; in assay [5] (setting [8]), 100% (active); in assay [5] (at 50.0 µM) it was 88.3% (active); in assay [6] (setting [7]) it was 39%; in assay [6] (setting [8]) it was 99% (active); in assay [6] (at 50.0 µM), 89.6% (active).
Consider `O=C1CSC(=S)N1c1ccc(I)cc1`, for which the growth inhibition was 1% in assay [1] (setting [7]); 34% in assay [1] (setting [8]); 99% (active) in assay [1] (at 50.0 µM); -2% in assay [2] (setting [7]); 11% in assay [2] (setting [8]); 99% (active) in assay [2] (at 50.0 µM). For the same compound, the growth inhibition was 2% in assay [3] (setting [7]); 59% in assay [3] (setting [8]); 99.2% (active) in assay [3] (at 50.0 µM); -2% in assay [4] (setting [7]); -8% in assay [4] (setting [8]); 83.8% (active) in assay [4] (at 50.0 µM). For the same compound, the growth inhibition in assay [5] (setting [7]) was -6%; in assay [5] (setting [8]), 26%; in assay [5] (at 50.0 µM), 99% (active); in assay [6] (setting [7]) it was 0%; in assay [6] (setting [8]), 75% (active); in assay [6] (at 50.0 µM), 98.7% (active).
Turning to `CCCCC1C(=S)N(c2ccccc2)N(c2ccccc2)C1=S`, the growth inhibition in assay [1] (setting [7]) was 0%; in assay [1] (setting [8]), -2%; in assay [1] (at 50.0 µM), 24.1%; in assay [2] (setting [7]), 2%; in assay [2] (setting [8]), -13%; in assay [2] (at 50.0 µM) it was 40.9%. Further, the growth inhibition in assay [3] (setting [7]) is 5%; in assay [3] (setting [8]) it was -14%; in assay [3] (at 50.0 µM), 82.8% (active); in assay [4] (setting [7]) it was 0%; in assay [4] (setting [8]), -10%; in assay [4] (at 50.0 µM) it was 8.6%. Also, the growth inhibition in assay [5] (setting [7]) was 3%; in assay [5] (setting [8]), -6%; in assay [5] (at 50.0 µM) it was 37%; in assay [6] (setting [7]) it was -7%; in assay [6] (setting [8]), 3%; in assay [6] (at 50.0 µM) it was 60.4%.
Turning to `COC1=CC(=O)c2ncc(Cl)cc2C1=O`, the growth inhibition in assay [1] (setting [7]) is -4%; in assay [1] (setting [8]) it was 97% (active); in assay [1] (at 50.0 µM), 96% (active); in assay [2] (setting [7]), -2%; in assay [2] (setting [8]), 92% (active); in assay [2] (at 50.0 µM) it was 95.5% (active). For the same compound, the growth inhibition was -9% in assay [3] (setting [7]); 89% (active) in assay [3] (setting [8]); 93.2% (active) in assay [3] (at 50.0 µM); -10% in assay [4] (setting [7]); 96% (active) in assay [4] (setting [8]); 97.3% (active) in assay [4] (at 50.0 µM). For the same compound, the growth inhibition in assay [5] (setting [7]) is -40%; in assay [5] (setting [8]), 88% (active); in assay [5] (at 50.0 µM), 83.5% (active); in assay [6] (setting [7]) it was 28%; in assay [6] (setting [8]), 97% (active); in assay [6] (at 50.0 µM), 98.3% (active).
On to `OCC1OC(NC(=S)NCSCCC(F)(F)C(F)(F)C(F)(F)C(F)(F)C(F)(F)C(F)(F)F)C(O)C(O)C1O` (stereo not given), for which the growth inhibition in assay [1] (setting [7]) is 17%; in assay [1] (setting [8]) it was -21%; in assay [1] (at 50.0 µM), 80.8% (active); in assay [2] (setting [7]) it was 7%; in assay [2] (setting [8]), 19%; in assay [2] (at 50.0 µM), 93.5% (active). Further, the growth inhibition was 36% in assay [3] (setting [7]); 36% in assay [3] (setting [8]); 93.6% (active) in assay [3] (at 50.0 µM); 22% in assay [4] (setting [7]); 37% in assay [4] (setting [8]); 66.4% in assay [4] (at 50.0 µM). Moreover, the growth inhibition is 7% in assay [5] (setting [7]); -8% in assay [5] (setting [8]); 95.1% (active) in assay [5] (at 50.0 µM); 22% in assay [6] (setting [7]); -3% in assay [6] (setting [8]); 92.3% (active) in assay [6] (at 50.0 µM).
As to `Cc1c(Cl)cc2[nH]c(C(F)(F)F)nc2c1Cl`, the growth inhibition in assay [1] (setting [7]) is 3%; in assay [1] (setting [8]), 66%; in assay [1] (at 50.0 µM), 63%; in assay [2] (setting [7]), 8%; in assay [2] (setting [8]) it was 76% (active); in assay [2] (at 50.0 µM), 75.2% (active). Besides, the growth inhibition in assay [3] (setting [7]) is 3%; in assay [3] (setting [8]), 79% (active); in assay [3] (at 50.0 µM), 71.2% (active); in assay [4] (setting [7]), 10%; in assay [4] (setting [8]) it was 71% (active); in assay [4] (at 50.0 µM) it was 65.1%. Besides, the growth inhibition is 2% in assay [5] (setting [7]); 56% in assay [5] (setting [8]); 41.5% in assay [5] (at 50.0 µM); 3% in assay [6] (setting [7]); 72% (active) in assay [6] (setting [8]); 70.5% (active) in assay [6] (at 50.0 µM).
